For five compounds, composite z-score and z-score results are on record in PubChem BioAssay.

Active and inactive are the calls of the source. Unless noted, the rule behind the calls is not given here.

Experiment [1] is described as follows: anti-His antibody binders, primary screen, artefact control for SMM control protein annotation, biochemical, small-molecule microarray, 635 nm fluorescence (AID 1128).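 Note: score merges feature fluorescence with signal-to-noise for each printed compound spot.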 Conditions: anti-His Alexa647 antibody binding, higher = more signal.
The subject of experiment [2] is Human papillomavirus type 1a E7 protein (residues 1-88). The experiment is described as follows: HPV1a E7 small-molecule binders, primary screen, biochemical, small-molecule microarray, residues 1-88, 635 nm (AID 1129). The note with it: small-molecule microarray binding, fluorescence 635 nm; higher = more signal.
Experiment [3] deals with Focal adhesion kinase 1 (Homo sapiens) (UniProt Q05397). The experiment is described as follows: small-molecule microarray binders of FAK, primary screen, biochemical, 635/667 nm fluorescence, BSA, DTT (AID 1130).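 Note: composite of spot emission at 667 nm and signal to noise over triplicate slides.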 The note with it: PTK2 binding, 635 nm fluorescence, higher = more signal.
Experiment [4] relates to Fibrinogen (Alexa647-labelled). The experiment is described as follows: fibrinogen binders on compound microarrays, profiling panel, artefact control for SMM control-protein annotation, biochemical, small-molecule microarray, 635/667 nm fluorescence (AID 1131).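 Note: z-score merges 667 nm fluorescence with per-spot signal-to-noise over triplicate slides.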 The note with it: fibrinogen-A647 binding fluorescence, higher = more signal.
In experiment [5] the target is Follistatin (Homo sapiens) (UniProt P19883). As to the kind of experiment: follistatin binders on small-molecule microarrays, primary screen, biochemical, small-molecule microarray, 635/667 nm fluorescence (AID 1132). The note with it: FST binding, 635 nm fluorescence, higher = more signal.
The target in experiment [6] is Fibroblast growth factor 2 (Homo sapiens) (UniProt P09038). The experiment is described as follows: FGF2 binders on small-molecule microarrays, primary screen, biochemical, small-molecule microarray, 635/667 nm fluorescence (AID 1133). The note with it: small-molecule microarray binding, FGF2, fluorescence 635/667; higher = more signal.
Experiment [7] can be described thus: mitochondrial membrane potential change in A549 cells, profiling panel, cell-based, JC-1 fluorescence, basal, 24 h, 100 nL (AID 1138).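 Note: A549 lung adenocarcinoma cells under basal conditions with no added stimulus; test concentration not given here.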 Conditions: higher = more signal.
In experiment [8] the test system is Lefty1. The experiment is described as follows: Lefty1 binders on small-molecule microarrays, primary screen, biochemical, small-molecule microarray, 635/667 nm fluorescence (AID 1139). Conditions: small-molecule microarray binding, fluorescence 635/667; higher = more signal.
For experiment [9], the system named is wheat germ agglutinin (Triticum aestivum), Alexa647-labelled. As to the kind of experiment: wheat germ agglutinin binders on compound microarrays, profiling panel, artefact control for SMM control-protein annotation, biochemical, small-molecule microarray, 635/667 nm fluorescence (AID 1140).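 Note: score merges 667 nm feature emission with signal to noise over triplicate slides.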 The note with it: WGA-A647 binding, 635 nm fluorescence, higher = more signal.

Experiment [10] addresses Luciferin 4-monooxygenase (Photinus pyralis) (UniProt P08659). As to the kind of experiment: firefly luciferase enzyme inhibitors, primary screen, biochemical, luminescence, purified enzyme, 2006 set (AID 1141).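 Note: cell-free assay with purified firefly luciferase at 100 ng per well in PBS; test concentration not given here.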 Conditions: SteadyGlo luminescence, 30 min, higher = more signal, called active from +8 up or from −8 down.
The test system of experiment [11] is Wnt5a (protein binding on small-molecule microarray). As to the kind of experiment: Wnt5a binders on small-molecule microarray, primary screen, biophysical, 635/667 nm fluorescence (AID 1142).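 Note: fluorescence read at 667 nm with signal to noise per printed feature.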 The note with it: 635 nm fluorescence, higher = more signal.
The nature of experiment [12]: cell viability in Huh7 cells, primary screen, cytotoxicity control for HCV replication inhibitor project, CellTiter-Glo luminescence, basal, 48 h (AID 1143).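 Note: Huh7 hepatoma cells carrying a hepatitis C replication reporter with no stimulus; test concentration not given here.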 The note with it: Huh7 HCV replicon, higher = more signal, called active from +8 up or from −8 down.
Experiment [13] in a line: P. aeruginosa biofilm formation inhibitors, primary screen, PAO1 strain, BacTiter-Glo luminescence, LB-PBS (AID 1144). The note with it: 12 h, higher = more signal.
Experiment [14] can be described thus: CREB reporter modulators without forskolin, primary screen, cell-based, PC12, CRE-LacZ reporter, unstimulated (AID 1145). Conditions: no forskolin, luminescence, 4.5 h, higher = more signal, called active from +8 up or from −8 down.
A short description of experiment [15]: CREB reporter modulators under forskolin, primary screen, cell-based, PC12, CRE-LacZ reporter, forskolin-stimulated (AID 1146).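 Note: PC12 cells with 6xCRE LacZ reporter stimulated by forskolin 10 µM; beta-galactosidase reporter signal reflecting CREB driven transcription.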 Conditions: luminescence, 4.5 h, higher = more signal, called active from +8 up or from −8 down.
The target of experiment [16] is Streptavidin (Streptomyces avidinii) (UniProt P22629). The experiment is described as follows: streptavidin binders on small-molecule microarray, primary screen, artefact control for SMM compound annotation, biophysical, 635/667 nm fluorescence (AID 1147).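 Note: signal reflects streptavidin binding to arrayed compounds as a control protein.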 The note with it: streptavidin binding, higher = more signal.
Experiment [17] in a line: small-molecule binders of probe aInhba, primary screen, biochemical, small-molecule microarray, 635/667 nm fluorescence (AID 1148).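 Note: score merges 667nm spot fluorescence with signal-to-noise for antibody binding to printed compounds.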 Conditions: higher = more signal.
The target in experiment [18] is Torsin-1A (Homo sapiens) (UniProt O14656). As to the kind of experiment: torsin A binders from cell lysate, primary screen, small-molecule microarray, wild-type, 635/667 nm (AID 1149). Conditions: COS7 hTOR1A-WT lysate, 635 nm fluorescence, higher = more signal.
For experiment [19] the target is unchanged. As to the kind of experiment: small-molecule binders of mutant TOR1A in lysate, primary screen, cell lysate, small-molecule microarray, COS7 lysate, 635/667 nm fluorescence (AID 1150).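 Note: score pools 667 nm emission and signal to noise measuring lysate protein binding.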 Conditions: COS7 hTOR1A mutant lysate, 635 nm fluorescence, higher = more signal.
The test system of experiment [20] is Sonic hedgehog protein (Shh). The experiment is described as follows: small-molecule binders of Shh protein, primary screen, biochemical, small-molecule microarray, 635/667 nm fluorescence (AID 1151).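 Note: Shh protein binding to compounds spotted on small-molecule microarray slides; score combines spot fluorescence intensity with signal-to-noise across triplicate slides.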 The note with it: small-molecule microarray binding, 635 nm fluorescence; higher = more signal.

Chain of Luciferin 4-monooxygenase (Photinus pyralis) (P08659 whole entry, looked up): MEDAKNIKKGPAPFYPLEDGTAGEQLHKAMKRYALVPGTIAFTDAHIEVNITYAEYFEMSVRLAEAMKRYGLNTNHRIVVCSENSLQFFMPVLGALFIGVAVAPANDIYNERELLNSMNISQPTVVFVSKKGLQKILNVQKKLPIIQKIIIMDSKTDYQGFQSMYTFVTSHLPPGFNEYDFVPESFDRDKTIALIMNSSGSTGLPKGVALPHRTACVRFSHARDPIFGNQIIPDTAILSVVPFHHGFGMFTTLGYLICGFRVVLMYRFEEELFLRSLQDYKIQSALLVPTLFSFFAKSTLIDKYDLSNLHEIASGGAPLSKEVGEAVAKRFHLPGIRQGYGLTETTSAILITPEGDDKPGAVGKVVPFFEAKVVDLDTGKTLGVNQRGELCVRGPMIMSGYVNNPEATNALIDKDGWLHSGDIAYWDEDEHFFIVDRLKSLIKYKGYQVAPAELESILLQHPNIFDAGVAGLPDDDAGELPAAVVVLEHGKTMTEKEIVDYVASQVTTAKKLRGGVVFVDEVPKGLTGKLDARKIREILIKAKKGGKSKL
Chain of Streptavidin (Streptomyces avidinii) (P22629 whole entry, looked up): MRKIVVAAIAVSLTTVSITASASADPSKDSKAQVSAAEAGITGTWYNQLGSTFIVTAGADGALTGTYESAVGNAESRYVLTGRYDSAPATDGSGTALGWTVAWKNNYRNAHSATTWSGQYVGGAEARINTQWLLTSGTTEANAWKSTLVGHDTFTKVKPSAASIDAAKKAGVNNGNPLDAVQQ
Chain of Focal adhesion kinase 1 (Homo sapiens) (Q05397 whole entry, looked up): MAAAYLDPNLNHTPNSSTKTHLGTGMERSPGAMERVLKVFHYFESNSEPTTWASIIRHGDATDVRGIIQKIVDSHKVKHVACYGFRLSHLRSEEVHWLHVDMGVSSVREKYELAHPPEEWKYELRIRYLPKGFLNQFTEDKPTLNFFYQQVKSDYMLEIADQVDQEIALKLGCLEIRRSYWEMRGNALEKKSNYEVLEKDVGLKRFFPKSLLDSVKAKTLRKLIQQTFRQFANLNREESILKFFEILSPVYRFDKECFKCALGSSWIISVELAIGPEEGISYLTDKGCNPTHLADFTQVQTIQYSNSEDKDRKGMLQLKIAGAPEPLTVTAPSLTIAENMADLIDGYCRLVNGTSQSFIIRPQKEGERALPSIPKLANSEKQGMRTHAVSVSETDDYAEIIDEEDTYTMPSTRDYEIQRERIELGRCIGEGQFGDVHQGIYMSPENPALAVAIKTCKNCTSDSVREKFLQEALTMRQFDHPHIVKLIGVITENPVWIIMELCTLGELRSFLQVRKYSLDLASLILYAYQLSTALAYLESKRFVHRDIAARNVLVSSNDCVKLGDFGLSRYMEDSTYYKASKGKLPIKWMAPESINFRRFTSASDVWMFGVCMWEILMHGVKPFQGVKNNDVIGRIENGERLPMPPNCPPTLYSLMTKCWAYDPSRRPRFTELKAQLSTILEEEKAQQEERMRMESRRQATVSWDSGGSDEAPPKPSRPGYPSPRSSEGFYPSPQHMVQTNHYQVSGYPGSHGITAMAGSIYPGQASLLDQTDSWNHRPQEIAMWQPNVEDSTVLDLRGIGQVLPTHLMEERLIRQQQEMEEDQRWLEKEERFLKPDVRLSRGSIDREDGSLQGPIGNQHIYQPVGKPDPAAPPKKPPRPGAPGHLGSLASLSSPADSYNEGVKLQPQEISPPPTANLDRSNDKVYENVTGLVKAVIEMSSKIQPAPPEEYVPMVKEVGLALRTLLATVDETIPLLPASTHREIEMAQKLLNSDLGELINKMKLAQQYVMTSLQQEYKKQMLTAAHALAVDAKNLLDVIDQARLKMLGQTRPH
Chain of Torsin-1A (Homo sapiens) (O14656 whole entry, looked up): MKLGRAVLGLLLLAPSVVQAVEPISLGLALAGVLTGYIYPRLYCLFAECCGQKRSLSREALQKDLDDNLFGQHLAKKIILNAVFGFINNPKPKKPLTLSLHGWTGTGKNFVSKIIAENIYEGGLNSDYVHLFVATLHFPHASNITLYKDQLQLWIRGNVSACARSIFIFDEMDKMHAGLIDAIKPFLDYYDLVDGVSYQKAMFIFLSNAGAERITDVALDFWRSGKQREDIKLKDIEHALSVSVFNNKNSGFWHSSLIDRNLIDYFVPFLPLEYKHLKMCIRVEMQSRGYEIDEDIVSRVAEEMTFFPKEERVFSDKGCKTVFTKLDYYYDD
Chain of Fibroblast growth factor 2 (Homo sapiens) (P09038 whole entry, looked up): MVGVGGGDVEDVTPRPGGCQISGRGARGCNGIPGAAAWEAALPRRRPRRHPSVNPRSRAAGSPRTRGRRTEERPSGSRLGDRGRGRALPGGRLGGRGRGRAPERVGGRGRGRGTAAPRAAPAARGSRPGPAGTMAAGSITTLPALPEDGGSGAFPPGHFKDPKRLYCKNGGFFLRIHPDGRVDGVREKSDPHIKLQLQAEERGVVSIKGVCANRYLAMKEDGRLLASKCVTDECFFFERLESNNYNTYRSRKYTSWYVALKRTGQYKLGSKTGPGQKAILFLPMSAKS
Chain of Follistatin (Homo sapiens) (P19883 whole entry, looked up): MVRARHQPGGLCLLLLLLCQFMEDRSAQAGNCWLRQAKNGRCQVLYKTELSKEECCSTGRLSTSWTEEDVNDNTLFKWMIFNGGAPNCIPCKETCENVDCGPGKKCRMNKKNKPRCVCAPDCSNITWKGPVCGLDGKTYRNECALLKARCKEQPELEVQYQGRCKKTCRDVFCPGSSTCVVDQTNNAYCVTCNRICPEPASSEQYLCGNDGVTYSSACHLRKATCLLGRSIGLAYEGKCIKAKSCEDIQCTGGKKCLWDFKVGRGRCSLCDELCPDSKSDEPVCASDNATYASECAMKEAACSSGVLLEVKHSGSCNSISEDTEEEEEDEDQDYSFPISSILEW

In the case of `CC[C@@H]1[C@@H]2C3C(=O)N(CC)C(=O)C3CC(=O)[C@@H]2[C@H](c2ccc(C)cc2)N1S(=O)(=O)c1ccc(C)cc1` (stereo not given in full), the composite z-score is 0.189 in experiment [1]; 1.2 in experiment [2]; 0.381 in [3]; -0.826 in experiment [4]; 0.573 in experiment [5]; -0.415 in experiment [6]. The composite z-score in [8] is 0.417; in [9] it was 0.519; in experiment [11], 0.513; in experiment [16] it was 0.492; in experiment [17] it was -0.0523; in experiment [18] it was -0.087. Further, the composite z-score in experiment [19] is 0.645; in experiment [20], 1.18. For the same compound, the z-score in experiment [7] was -0.0765; in [10], 1.46 (inactive); in [12] it was -3.1 (inactive); in experiment [13], -1.88 (inactive); in [14] it was -0.424 (inactive); in experiment [15] it was -0.42 (inactive).
Regarding `COc1ccc(CCNC(=O)[C@@H]2c3ccccc3C(=O)N(Cc3ccccc3C(F)(F)F)[C@H]2c2ccc(CO)cc2)cc1`, the composite z-score in experiment [1] was 0.263; in experiment [2], 0.656; in [3], 0.495; in experiment [4] it was -0.731; in [5] it was 0.566; in experiment [6] it was -0.388. Also, the composite z-score was -0.526 in [8]; 0.665 in experiment [9]; -0.189 in [11]; -0.752 in experiment [16]; -0.168 in [17]; -1.27 in [18]. Besides, the composite z-score in experiment [19] was 0.714; in [20] it was -0.25. Further, the z-score in [7] was 1.07; in experiment [10] it was 0.912 (inactive); in experiment [12] it was -2.64 (inactive); in [13] it was -0.984 (inactive); in experiment [14], -0.295 (inactive); in [15], -0.132 (inactive).
With `C[N+](C)(C)CCCCCCNC(=O)[C@@H]1C[C@@H]2C(=O)NCC(=O)N2[C@@H]1c1cccc(OCCO)c1`, the composite z-score in experiment [1] worked out at 1.4; in experiment [2] it was 0.044; in experiment [3] it was 1.18; in [4], 0.615; in experiment [5], 1.38; in experiment [6], 1.33. For the same compound, the composite z-score was 1.28 in experiment [8]; 0.571 in [9]; 0.338 in experiment [11]; -0.357 in experiment [16]; -0.0986 in experiment [17]; 0.335 in experiment [18]. For the same compound, the composite z-score is -0.371 in [19] and 2.16 in experiment [20]. In addition, the z-score is -0.842 in experiment [7]; 0.801 (inactive) in experiment [10]; -3.36 (inactive) in experiment [12]; -1.82 (inactive) in [13]; -0.797 (inactive) in experiment [14]; -0.933 (inactive) in experiment [15].
Regarding `CCOC(=O)C[C@H]1[C@H](OC(=O)c2ccccc2-c2ccccc2)[C@@H](NC(=O)c2ccccc2)c2cc(OCCCO)ccc2N1C(=O)Cc1ccc(OC)cc1`, the composite z-score in [1] is -0.277; in [2], -0.64; in [3], 0.0427; in experiment [4], 0.66; in experiment [5], -0.0263; in experiment [6] it was -0.188. Also, the composite z-score in experiment [8] is -0.018; in experiment [9], 0.564; in experiment [11] it was -0.105; in experiment [16], 0.621; in experiment [17], -0.154; in experiment [18] it was -0.193. Further, the composite z-score worked out at 0.0375 in [19] and 0.0772 in [20]. The z-score is 0.322 in experiment [7]; 0.897 (inactive) in experiment [10]; 0.0692 (inactive) in [12]; -0.228 (inactive) in experiment [13]; 1.58 (inactive) in experiment [14]; 0.0006 (inactive) in experiment [15].
For `COCCOC(=O)N1C(=O)[C@@]2(c3cc(C#CCNC(N)=O)ccc31)[C@H](c1ccc(OCCO)cc1)N1[C@H](c3ccccc3)[C@H](c3ccccc3)OC(=O)[C@H]1[C@@H]2C(=O)N1CCN(c2ncccn2)CC1`, the composite z-score stood at 0.122 in experiment [1]; 1.09 in experiment [2]; 1.58 in [3]; 0.72 in experiment [4]; 1.41 in experiment [5]; 1.24 in experiment [6]. The composite z-score in experiment [8] is 0.411; in experiment [9] it was 0.447; in experiment [11], 0.333; in experiment [16] it was 0.651; in experiment [17] it was -0.024; in experiment [18], 0.833. Also, the composite z-score turned out to be 0.581 in [19] and 0.983 in [20]. Also, the z-score in experiment [7] is -1.57; in [10], -1.23 (inactive); in experiment [12] it was 0.0075 (inactive); in [13], 0.443 (inactive); in experiment [14], 0.212 (inactive); in experiment [15] it was 0.675 (inactive).
